Laboratory results taken from the supplement of paper PMC12645437, “Orthogonal IMiD-Degron Pairs Induce Selective Protein Degradation in Cells” (ACS Chemical Biology, 2025).
Over roughly 8,300 sequences, “log2 fold change of degron read counts, EGFP-low vs EGFP+ sorted cells (limma voom), compound-induced degradation” has its median near -1.1; the highest 2% begin near 3.2. The sample as a whole holds a higher share of the highest values than the screen did.

T1: CRBN, Q96SW2
T1 chain: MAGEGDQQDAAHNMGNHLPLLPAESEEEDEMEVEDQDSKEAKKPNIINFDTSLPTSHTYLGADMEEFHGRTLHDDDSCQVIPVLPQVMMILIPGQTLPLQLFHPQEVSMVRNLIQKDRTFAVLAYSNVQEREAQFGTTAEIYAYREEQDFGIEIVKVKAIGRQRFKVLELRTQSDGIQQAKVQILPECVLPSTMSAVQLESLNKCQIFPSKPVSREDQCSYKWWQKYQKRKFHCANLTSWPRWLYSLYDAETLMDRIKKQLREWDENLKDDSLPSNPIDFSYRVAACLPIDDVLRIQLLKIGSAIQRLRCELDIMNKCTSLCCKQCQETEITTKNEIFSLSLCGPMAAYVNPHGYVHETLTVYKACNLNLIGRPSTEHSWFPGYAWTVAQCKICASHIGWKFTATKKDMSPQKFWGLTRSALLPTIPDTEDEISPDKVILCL


Target: T1, CRBN, Q96SW2
Test: log2 fold change of degron read counts, EGFP-low vs EGFP+ sorted cells (limma voom), compound-induced degradation; higher = more compound-induced degradation of the degron-EGFP fusion; degrons are variants of IKZF1/3 zinc finger 2; compound dose not given here
Details: Jurkat, 18 h
Method: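 Pooled library of 8380 IKZF3 ZF2 degron mutants (positions 146-167 varied within the IKZF3 130-189 degron; only the varied core is printed, flanks not printed) fused to EGFP with IRES-mCherry, lentivirally expressed in Jurkat cells. mCherry+ cells were treated with one IMiD compound for 18 h (dose not stated) and FACS-sorted into EGFP-low and EGFP+ populations. Degron sequences were counted by NGS, and log2FC (EGFP-low vs EGFP+) was estimated by limma voom over 3 biological replicates.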

[1] = compound: compound 19 (5-tert-butyl-thalidomide)
[2] = compound: compound 22 (5-morpholino-thalidomide)
[3] = compound: compound 33 (diphenyl IMiD analogue)
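Also: pooled lentiviral library of zinc finger degron-EGFP fusions in mCherry-positive Jurkat cells, FACS-sorted after compound exposure, with degron abundance counted by next-generation sequencing.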

Sequence	log2 fold change of degron read counts [1]	log2 fold change of degron read counts [2]	log2 fold change of degron read counts [3]	log2 fold change of degron read counts (compound: thalidomide)
LRCEICGFFCTQKGNLLRHIKL [46L_47R_49E_50I_52G_53F_54F_55C_67L_, Q9UKT9]	-0.285	-0.446	0.954	1.12
FSCNQCGHKFTQKGNLLRHIKL [46F_47S_49N_50Q_52G_53H_54K_55F_67L_, Q9UKT9]	-2.24	-2.55	-2.41	-2.6
FACEQCGAYFTQKGNLLRHIKL [46F_47A_49E_50Q_52G_53A_54Y_55F_67L_, Q9UKT9]	-0.764	-2.44	-1.5	-1.62
FCCNQCGHDFTQKGNLLRHIKL [46F_47C_49N_50Q_52G_53H_54D_55F_67L_, Q9UKT9]	-2.95	-3.42	-3.04	-2.8
FDCNQCGRCFTQKGNLLRHIKL [46F_47D_49N_50Q_52G_53R_54C_55F_67L_, Q9UKT9]	-2.4	-2.73	-2.2	-1.93
FWCPVCGAAFTQKGNLLRHIKL [46F_47W_49P_50V_52G_53A_54A_55F_67L_, Q9UKT9]	3.13	3.69	2.44	1.11
FICPVCGAAFTQKGNLLRHIKL [46F_47I_49P_50V_52G_53A_54A_55F_67L_, Q9UKT9]	-0.386	2.86	2.22	2.77
FVCPVCGAAFTQKGNLLRHIKL [46F_47V_49P_50V_52G_53A_54A_55F_67L_, Q9UKT9]	0.708	3.2	2.37	3.08
FMCPVCGAAFTQKGNLLRHIKL [46F_47M_49P_50V_52G_53A_54A_55F_67L_, Q9UKT9]	1.72	2.21	3.08	2.11
FCCPVCGAAFTQKGNLLRHIKL [46F_47C_49P_50V_52G_53A_54A_55F_67L_, Q9UKT9]	3.16	2.58	2.48	2.16
FHCPVCGAAFTQKGNLLRHIKL [46F_47H_49P_50V_52G_53A_54A_55F_67L_, Q9UKT9]	2.96	2.4	2.16	0.942
FVCPQCGAAFTQKGNLLRHIKL [46F_47V_49P_50Q_52G_53A_54A_55F_67L_, Q9UKT9]	-1.44	1.34	1.04	1.46
FECPVCGAAFTQKGNLLRHIKL [46F_47E_49P_50V_52G_53A_54A_55F_67L_, Q9UKT9]	2.1	-0.445	2.32	3
FQCPVCGAAFTQKGNLLRHIKL [46F_47Q_49P_50V_52G_53A_54A_55F_67L_, Q9UKT9]	2.54	3.1	2.52	3.69
FYCPQCGAAFTQKGNLLRHIKL [46F_47Y_49P_50Q_52G_53A_54A_55F_67L_, Q9UKT9]	1.03	1.46	1.86	-0.429
FQCPQCGAAFTQKGNLLRHIKL [46F_47Q_49P_50Q_52G_53A_54A_55F_67L_, Q9UKT9]	-0.422	1.04	0.683	3.27
FGCPVCGAAFTQKGNLLRHIKL [46F_47G_49P_50V_52G_53A_54A_55F_67L_, Q9UKT9]	3.32	2.34	2.97	1.29
FFCPICGRMFTQKGNLLRHIKL [46F_47F_49P_50I_52G_53R_54M_55F_67L_, Q9UKT9]	0.209	-0.113	0.441	-0.935
